# Source: PubChem BioAssay
# Epigenetic reg: derepresses silenced GFP reporter in murine cells | murine LDR cells, GFP reporter derepression, 30 h | Potency, µM (doses to about 53.9 µM), for the others: at the top dose GFP activation, hits mostly activators | hit rate 0.2% among 280,000; further: potency means the concentration at half of the fitted maximal effect; % of control where 0% means no effect; nearly all actives have a fitted effect of over 60% in size
#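 GFP-positive cell count by laser-scanning cytometry (objects 20–120 um) after 30 h, 37 C compound exposure of murine LDR cells; reporter is CMV-GFP integrated at a silenced locus, inducible by HDAC or DNMT inhibitors.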
# MBNL1 CUG block: inhibitors of human MBNL1 binding to CUG repeat RNA; Q9NR56; TR-FRET MBNL1-His/biotin-(CUG)12 binding, 665/545 ratio; Potency, µM (highest dose often 57.5 µM), for inactives: at the highest dose activity change, negative = inhibition, most hits filed as inhibitors; hit rate 0.036% among 280,000; active means well fitted inhibition curve with a large enough effect in the signal ratio, with a control signal flat, not every such curve was filed as active; inconclusive means small, poorly fitted or top-dose-only effect, or effect the other way, or a change in a side signal; inactive means no such curve, though single readings can be large or run the other way; the % refers to the signal ratio; further: potency means the concentration at half of the fitted maximal effect; on the % scale 0 is the no-effect control and ±100 the full control effect
#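 Compound titration spanned 92 nM–58 uM against the MBNL1-His/biotin-(CUG)12 complex. After 60 min at room temperature with 5 nM streptavidin-XL665 and 0.055 ng/ul terbium anti-His, ratiometric 665/545 nm emission (Ex 340 nm) normalized to controls.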
# CBFb-RUNX1 inh: inhibitors of human CBF-beta and RUNX1 interaction. AlphaScreen CBFb-His/RUNX1-biotin binding, biochemical. AID 1477. 230,000 tested, under 10 active. Potency, µM (doses to about 59.8 µM), for the others: top-dose activity, negative = inhibition, usual class: inhibitors; further: % of control where 0% means no effect
# Target sequence (Q01196 whole entry, looked up): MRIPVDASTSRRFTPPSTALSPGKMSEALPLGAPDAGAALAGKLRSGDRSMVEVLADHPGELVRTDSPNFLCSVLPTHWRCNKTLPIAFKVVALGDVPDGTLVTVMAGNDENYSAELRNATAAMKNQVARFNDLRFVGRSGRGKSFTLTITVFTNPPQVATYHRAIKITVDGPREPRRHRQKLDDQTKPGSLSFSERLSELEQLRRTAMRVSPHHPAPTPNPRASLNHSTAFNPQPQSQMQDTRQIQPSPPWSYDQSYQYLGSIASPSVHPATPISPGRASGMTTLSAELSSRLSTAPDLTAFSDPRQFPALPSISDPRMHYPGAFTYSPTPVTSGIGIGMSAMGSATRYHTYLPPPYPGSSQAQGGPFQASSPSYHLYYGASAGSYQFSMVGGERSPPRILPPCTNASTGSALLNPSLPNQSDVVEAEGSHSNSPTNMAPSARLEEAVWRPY
# Target sequence (Q13951 whole entry, looked up): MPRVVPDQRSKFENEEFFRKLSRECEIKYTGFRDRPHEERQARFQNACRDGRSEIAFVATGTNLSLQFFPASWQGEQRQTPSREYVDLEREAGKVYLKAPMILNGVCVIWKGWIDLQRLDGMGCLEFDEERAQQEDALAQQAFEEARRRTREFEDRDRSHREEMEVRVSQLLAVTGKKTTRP
#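 CBFb-His/RUNX1-biotin, 30 nM each, preincubated 20 min RT; compound 15 min RT; Ni + streptavidin beads 50 ng each, 90 min RT; AlphaScreen read.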
# IL-2 act: IL-2 activation; IL-2 activation reporter assay, cell-based qHTS; stimulated with anti-CD3/CD4/CD28 beads; in transgenic mouse T cells; activation, % (series mostly up to about 46 µM); hit rate 0.065% among 360,000; AID 652025; in the data active means activation above about 50%; inconclusive means mostly about 30% to 49%; further: 0% is about no effect
#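 First, unstimulated transgenic mouse T cells were exposed to compound for 60 min. Next, anti-CD3/anti-CD4-coated beads with anti-CD28 were added. Finally, after 18 h at 37 degrees C, EGFP and DsRed were imaged.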
# TRHR enhancer-1: allosteric enhancers of human TRH receptor | TRHR cells, fluo-8 calcium fluorescence, EC20 TRH enhancement | enhancement, % at 2 µM | hit rate 0.66% among 360,000 | AID 493056; in the data active means enhancement above about 30%; further: 0% is about no effect
#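 Enhancer read-out: after compound pinning and an initial kinetic agonist-mode read, an EC20 of TRH (10 nM final) was injected and fluo-8 calcium signal (Ex 480/Em 530) followed at 1 s/cycle for 100 cycles in TRHR-expressing cells.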
# TRHR agonist-1: activates the human TRH receptor; TRHR cells, calcium flux fluo-8, FDSS agonist mode; hit rate 0.18% among 360,000; P34981; activation, % at 2 µM; in the data active means activation above about 30%; further: 0% is about no effect
#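 In this calcium-flux screen, cells bearing human TRHR are dye-loaded with fluo-8, baselined for 10 cycles, then exposed to library compounds; positive kinetic calcium responses during the agonist phase mark hits, with TRH as control.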
# MBNL1 TRFRET: confirmation of inhibitors of human MBNL1-poly(CUG) RNA binding | TR-FRET MBNL1-His / biotin-(CUG)12 binding, 60 min | AID 493199 | hit rate 50% among 140 | shares compounds with MBNL1 CUG block | Potency, µM (top dose mostly 57.6 µM), without a hit: top-dose activity change, negative = inhibition, hits mostly inhibitors
# MBNL1 AlphaScrn: MBNL1-CUG RNA binding inhibition, AlphaScreen validation. hit rate 30% among 140. AlphaScreen MBNL1-His / biotin-(CUG)12 binding. Potency, µM (highest dose often 57.7 µM), for the others: at the highest dose activity, negative = inhibition, actives largely listed as inhibitors. shares compounds with MBNL1 CUG block
# Menin-MLL HTRF: MBNL1-CUG RNA binding inhibitor counterscreen activity. His-Menin/biotin-MLL peptide TR-FRET counterscreen. AID 651843. Potency, µM (highest dose often 57.6 µM), inactives show at the highest dose activity, negative = inhibition, hits mostly inhibitors. hit rate 20% among 120. shares compounds with MBNL1 CUG block
# TRHR enhancer-2: confirmation of human TRH receptor allosteric enhancers | activity change, negative = inhibition, % at 46.1 µM | shares compounds with TRHR enhancer-1 | TRH receptor cell assay, enhancer confirmation qHTS | AID 493076 | 970 tested, under 10 active;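 further: compound effect scored on response to added TRH at EC20 of 10 nM; 0% is about no effect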
# TRHR agonist-2: human TRH receptor agonism confirmation; Potency, µM (series often up to 46.1 µM), for the others: at the top dose activation, hits mostly activators; shares compounds with TRHR enhancer-1; TRHR-expressing cells, agonist activation read-out; hit rate 8% among 970; AID 493078; further: potency means the concentration at half of the fitted maximal effect; 0% is about no effect; nearly all actives have a fitted effect of over 75% in size
# Numbers without * were called inactive; ? = inconclusive; nt = no result given; [ ] = dose if it differs, or a comment. The list is not random: actives were taken first. Their share in the collection is about 0.88%. Unless noted, the call rests on the fitted dose curve; in most records, active means well fitted curve in the direction sought with a large enough effect; inconclusive means small, poorly fitted or top-dose-only effect, or another doubt; inactive means no such curve, though single readings can be large; an effect the other way counts as inactive or inconclusive.
SMILES,Epigenetic reg,MBNL1 CUG block,CBFb-RUNX1 inh,IL-2 act,TRHR enhancer-1,TRHR agonist-1,MBNL1 TRFRET,MBNL1 AlphaScrn,Menin-MLL HTRF,others
CC(C)OC(=O)CSc1nnc(-c2cnccn2)n1C,0%,40µM*,-2%,1,3,0,?,-10%,0%,
CCOC(=O)c1sc(N)c(C(=O)Nc2ccc(C)cc2C)c1C,0%,nt,nt,nt,nt,nt,nt,nt,nt,
Cc1cc(C)cc(Cn2ncc3c4sc(C)cc4n(C)c3c2=O)c1,nt,nt,nt,nt,8,-2,nt,nt,nt,
O=C1c2ccccc2C(=O)C12OC2c1cccc2ccccc12 (stereo unspecified),-1%,25µM*,5%,-2,5,-1,-22%,?,7%,
O=C(Nc1ccc(Br)cc1)Nn1cnnc1,nt,32µM*,nt,-1,0,1,41µM*,13%,?,
CCCN1C[C@H](CSC)C[C@@H]2c3cccc4[nH]cc(c34)C[C@H]21,2%,?,-1%,0,-7,1,?,-42%,nt,
CCOC(=O)CCCCC(=O)c1[nH]c(=O)[nH]c1CSc1nnc2c3ccccc3n(C(C)C)c2n1,0%,28µM*,-17%,0,1,1,?,3.7µM*,-11%,
O=C(O)c1ccc(S(=O)(=O)N2CCSCC2)cc1,nt,-7%,nt,0,51*,0,nt,nt,nt,TRHR enhancer-2=-3;TRHR agonist-2=0%
CC(C)NS(=O)(=O)c1ccc(NC(=O)C(C)OC(=O)CCC2CCCCC2)cc1 (stereo unspecified),nt,nt,nt,-4,15,1,nt,nt,nt,
COc1ccc(CC(=O)Oc2ccc(C)cc2Br)cc1OC,nt,16µM*,nt,1,-7,0,?,5.2µM*,16µM*,
O=C(CNC(=O)c1ccncc1)OC(C(=O)Nc1cc(C(F)(F)F)ccc1Cl)c1ccccc1 (stereo unspecified),nt,nt,nt,nt,3,1,nt,nt,nt,
Cn1nccc1NC(=O)Nc1cccc(Br)c1,nt,10µM*,nt,0,-10,0,8.2µM*,-5%,26µM*,
COc1ccc(C2=Nn3c(nnc3-c3ccccc3OC)SC2)cc1,nt,nt,nt,nt,-1,-1,nt,nt,nt,
Cc1ccc(NC(=O)Nn2cnnc2)cc1Cl,nt,40µM*,nt,-2,6,0,26µM*,-1%,?,
CC(=O)Nc1ccc2c(c1)nc(CCNC(=O)c1ccccc1)n2C,-1%,-5%,-7%,-3,42*,-1,nt,nt,nt,TRHR enhancer-2=14;TRHR agonist-2=-1%
COc1ccc(-c2noc(-c3ccc(N4CCN(c5ccc(OC)cc5)CC4)c([N+](=O)[O-])c3)n2)cc1,0%,nt,nt,nt,-6,0,nt,nt,nt,
COC(=O)NCc1cc2cc(Cl)ccc2[nH]1,-1%,40µM*,9%,-3,-6,0,-12%,-16%,1%,
O=C(C1=C[C@@H](c2csc3ccccc23)C[C@@H](OCc2ccc(CO)cc2)O1)N1CCN(Cc2ccc3c(c2)OCO3)CC1,5%,2%,?,0,-1,1,nt,nt,nt,
N#C/C(=C\c1ccc(Cl)cc1)c1nc2ccccc2[nH]1,5%,nt,nt,nt,-8,1,nt,nt,nt,
COc1ccc2c(c1)c1c(c(=O)n(-c3ccccc3C)c(=O)n1Cc1cccc(C(F)(F)F)c1)n2C,10%,nt,nt,nt,3,1,nt,nt,nt,
COc1ccc(NC(=O)C(OC(=O)CNC(=O)c2ccccc2)c2ccccc2)c(C)c1 (stereo unspecified),nt,nt,nt,nt,0,0,nt,nt,nt,
Cn1c(CN2CCCC2)nc2cc(NC(=O)c3ccco3)ccc21,0%,-5%,-23%,-3,55*,0,nt,nt,nt,TRHR enhancer-2=-3;TRHR agonist-2=-1%
O=C(Cn1c(SCc2cccc(F)c2)nc2cccnc21)Nc1ccc(F)c(Cl)c1,5%,nt,nt,nt,6,1,nt,nt,nt,
Cc1nnsc1C(=O)N/N=C/c1ccccc1,-2%,-16%,10%,1,5,-1,nt,nt,nt,
Cc1ccc(C(=O)NC2=NC(c3ccc(C)cc3)CC(=O)N2)cc1 (stereo unspecified),0%,nt,nt,nt,3,-1,nt,nt,nt,
SMILES,Epigenetic reg,MBNL1 CUG block,CBFb-RUNX1 inh,IL-2 act,TRHR enhancer-1,TRHR agonist-1,MBNL1 TRFRET,MBNL1 AlphaScrn,Menin-MLL HTRF,others
CCN(CC)S(=O)(=O)c1ccc(N2CCCCC2)c(NC(=O)/C(C#N)=C/c2ccc(OC)cc2)c1,2%,0%,0%,-1,2,0,nt,nt,nt,
Cc1ccc(C(=O)NCCN2C3=NC[C@H](C(C)C)N3C[C@H]2Cc2ccc(O)cc2)cc1Br,-3%,40µM*,6%,0,-5,0,41µM*,?,-26%,
CCCCn1nc(-c2ccccc2)c2nc3ccccc3nc21,11%,1%,9%,nt,-1,22,nt,nt,nt,
COc1ccc(C(CNC(=O)c2ccc(Cl)c(NC(=O)c3cccs3)c2)N2CCCC2)cc1 (stereo unspecified),nt,nt,nt,-3,60*,1,nt,nt,nt,TRHR enhancer-2=-1;TRHR agonist-2=3%
CCOC(=O)CCCCC(=O)c1[nH]c(=O)[nH]c1Cn1ccnc1,-2%,40µM*,3%,-1,2,-1,41µM*,?,-3%,
COC(=O)c1ccc(Cn2nnc3c(=O)[nH]c(C4CCN(S(=O)(=O)c5ccc(F)cc5)CC4)nc32)cc1,nt,-2%,nt,0,-4,0,nt,nt,nt,
CN1CCc2c(sc3c2C(=O)NC(c2ccccc2)N3)C1 (stereo unspecified),10%,0%[11.5 µM],-2%,4,3,3,nt,nt,nt,
CCOC(=O)CCC(=O)Nc1nnc2n1CCS2,0%,nt,nt,nt,-5,0,nt,nt,nt,
CC1=C(C(N)=O)C(c2cccnc2)n2nc(SCc3ccccc3Cl)nc2N1 (stereo unspecified),0%,25µM*,18%,1,-1,0,2%,-4%,0%,
CC(C)N1CCC2(CC1)C(C#N)=C(N)NC(S)=C2C#N,-1%,?,-8%,nt,3,2,21µM*,-12%,18µM*,
O=C(Nc1ccc(Cl)c(Cl)c1)Nn1cnnc1,nt,7.9µM*,nt,-3,4,-2,6.5µM*,12%,33µM*,
